# Results published in PubChem BioAssay (NCATS).
# Inconclusive results are not listed. Activity calls are given as the source filed them. The call rests on the fitted dose curve; in most records, active means well fitted cell-killing curve with a large enough effect; inconclusive means small, poorly fitted or top-dose-only effect; inactive means no such curve, though single readings can be large or run the other way.
# Test: qHTS of pediatric cancer cell lines to identify multiple opportunities for drug repurposing: Confirmatory screen for Rh41 cells (AID 1347123);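 further: 48 h compound exposure; nearly all actives have a fitted effect of over 60% in size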
# Conditions: Rh41 rhabdomyosarcoma cells, viability/cytotoxicity qHTS; series mostly up to 45.9 µM
# Description: Drug repurposing or repositioning has been offered as a strategy for drug development in oncology programs. This approach has special potential for childhood cancers and other rare or orphan diseases, where the expected return on new drug development has been a disincentive to pharmaceuticals.
# In this project we exploit the poly-pharmacology of drugs to discover new indications via phenotypic screening of a panel of 19 well-characterized cell lines derived from solid tumors seen in children and adolescents. The goal is to identify approved drugs with previously unrecognized anticancer properties that has the potential to reveal new mechanisms and biological processes involved in carcinogenesis or drug resistance. We employed a titration-based paradigm (quantitative high-throughput screening or qHTS), where all compounds were tested at multiple concentrations for their effect on cell viability. Concentration-response curves (CRCs) were derived directly from the primary screen, and both potency and efficacy values were used to identify compounds with robust bioactivity profiles. We screened the NIH Chemical Genomics Center (NCGC) Pharmaceutical Collection (NPC) and Mechanism Interrogation Plate (MIPE) small molecule collections of approved and investigational compounds against these cell lines; and measured metabolically active cells after 48 hours of compound treatment as a proxy for cell viability.
# Assay Submitter: Nathalia J. Martinez, National Center for Advancing Translational Sciences, National Institutes of Health, Rockville, MD, USA; email: natalia.martinez@nih.gov
# [1] Shen, M et al. Quantitative high-throughput phenotypic screening of pediatric cancer cell lines identifies multiple opportunities for drug repurposing. Oncotarget 2017 Dec 19;9(4):4758-4772. PMID 29435139.
# The cells were obtained from University of North Carolina (UNC), Pediatric Preclinical Testing Program (PPT), and Coriell Institute (CI).
# qHTS cell viability assay:
# Cells were assayed in growth media at a density of 500-1,000 cells/well. Five microliters of cells were dispensed into 1,536-well, white, solid-bottom, TC-treated plates (Greiner Bio One) using a multidrop dispenser and incubated at 37 degrees C, 5% CO2, under a humidified atmosphere for 5 hours. Twenty-three nanoliters of compounds and controls (neutral control DMSO or positive control bortezomib at final concentration of 2.3 µM) were subsequently transferred by Kalypsys pintool. For primary screens, the MIPE collection was tested at 11-point dilutions (final concentrations range from 0.78 nM to 46 µM) and the NPC collection at 8-point dilutions (final concentrations range from 0.59 nM to 46 µM). Compounds tested in follow-up screens were assayed at 11-point dilutions. Cells were incubated for 48 hours, followed by addition of 3 µL of CellTiter-Glo (Promega). After a 15 min incubation at room temperature, samples were analyzed for luminescence intensity using a ViewLux High-throughput CCD imager equipped with clear filters.
# Potency means the concentration at half of the fitted maximal effect.
row,Structure (SMILES),Potency
1,N=C(N)c1ccc(OCCCOc2ccc(C(=N)N)cc2)cc1,inactive
2,CC(=O)OCC(=O)[C@@]1(O)[C@H](OC(C)=O)C[C@H]2[C@@H]3CCC4=CC(=O)C=C[C@]4(C)[C@@]3(F)[C@@H](O)C[C@@]21C,inactive
3,CCC(=O)O[C@]1(C(=O)COC)[C@@H](C)C[C@H]2[C@@H]3CCC4=CC(=O)C=C[C@]4(C)C3(F)[C@@H](O)C[C@@]21C (stereo partly drawn),16.5 µM (active)
4,Nc1ccc2cc3ccc(N)cc3nc2c1,5.85 µM (active)
5,CO[C@@H]1[C@@H](OC)[C@H](C)[C@@](O)(CC(=O)O)O[C@H]1[C@H](C)[C@H]1O[C@@]2(CC[C@@](C)([C@H]3CC[C@@](C)([C@@H]4O[C@@H]([C@H]5O[C@](C)(O)[C@H](C)C[C@@H]5C)C[C@@H]4OC4C[C@H](OC)[C@@H](OC)[C@H](C)O4)O3)O2)C[C@H](O)[C@H]1C (stereo partly drawn),0.465 µM (active)
6,COc1c(C)c2c(c(O)c1C/C=C(\C)CCC(=O)OCCN1CCOCC1)C(=O)OC2,2.33 µM (active)
7,CCCCC(CC)CNC(=O)CC(C)OC(=O)CCC(=O)O (stereo not drawn),inactive
8,Nc1c2ccccc2nc2ccccc12,16.5 µM (active)
9,O=c1[nH]sc2cc(Cl)ccc12,1.85 µM (active)
10,CN(C)CCN(Cc1ccsc1)c1ccccn1,inactive
11,C[C@]12CCC(=O)C=C1CC[C@@H]1[C@@H]2[C@@H](O)C[C@@]2(C)[C@H]1CC[C@]2(O)C(=O)COC(=O)CCC(=O)O,inactive
12,CCCCC(=O)OCC(=O)[C@H]1[C@H](C)C[C@H]2[C@@H]3C[C@H](F)C4=CC(=O)C=C[C@]4(C)[C@@]3(F)[C@@H](O)C[C@@]21C,29.3 µM (active)
13,CCC1(c2cnc[nH]2)Cc2ccccc2C1,16.5 µM (active)
14,CCOC(=O)O[C@]1(C(=O)OCCl)CC[C@H]2[C@@H]3CCC4=CC(=O)C=C[C@]4(C)[C@H]3[C@@H](O)C[C@@]21C,inactive
15,CC[C@@]1(O)C(=O)OCc2c1cc1n(c2=O)Cc2c-1nc1ccccc1c2/C=N/OC(C)(C)C,0.522 µM (active)
16,COc1cc(/C=C/C(N)=O)cc(OC)c1OC,inactive
17,CCN(CC)CC(=O)OCC(=O)[C@@]1(O)CC[C@H]2[C@@H]3CCC4=CC(=O)CC[C@]4(C)[C@H]3[C@@H](O)C[C@@]21C,inactive
18,C[C@H]1C[C@@H]2[C@H]([C@@H](O)C[C@@]3(C)[C@H]2CC[C@]3(O)C(=O)CO)[C@@]2(C)C=CC(=O)C=C12,inactive
19,CC(C)=CCC/C(C)=C/CC/C(C)=C/C(=O)OCC(=O)[C@@]1(O)CC[C@H]2[C@@H]3CCC4=CC(=O)C=C[C@]4(C)[C@H]3[C@@H](O)C[C@@]21C,16.5 µM (active)
20,CC(=O)OCC(=O)[C@@]1(O)CCC2C3CCC4=CC(=O)CC[C@]4(C)C3[C@@H](O)C[C@@]21C (stereo partly drawn),11.7 µM (active)
21,Cc1cc(OCCOCC[N+](C)(C)Cc2ccccc2)ccc1C(C)(C)CC(C)(C)C,7.37 µM (active)
22,Cc1nc(N)nc(N)c1-c1ccc(Cl)c(Cl)c1,inactive
23,CCc1cc2cc(OC)c(OC)cc2c(Cc2ccccc2)n1,18.5 µM (active)
